# Records with an inconclusive call do not appear. Entries that show only a call come without a potency. Active and inactive are the calls of the source. Calls follow the shape of the dose curve; as a rule, active = well fitted inhibition curve with a large enough effect; inconclusive = small, poorly fitted or top-dose-only effect; inactive = flat fitted curve, though single readings scatter.
# System: CP238
# Experiment: qHTS profiling for inhibitors of Plasmodium falciparum proliferation (AID 504749); also: nearly all actives have a fitted effect of over 60% in size
# Settings: P. falciparum in erythrocytes, SYBR Green DNA, 72 h; series mostly up to 28.7 µM
# Summary of the method: (§1)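 Infected RBCs, 0.3% parasitemia/2.5% Hct final; cpd 72 h, 37 C, 5% CO2; lysis buffer with saponin/triton/SYBR Green I, o/n RT dark; FI 485/535; norm. to artemisinin (0.29 uM) and DMSO.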
# Potency is read from the fitted curve at half-maximal effect.
row,Compound,Potency
1,O=C1[C@H]2CCCC[C@H]2C(=O)N1CCCCN1CCN(c2nsc3ccccc23)CC1,inactive
2,C[C@@H]1C[C@H]2[C@@H]3CCC4=CC(=O)C=C[C@]4(C)[C@@]3(F)[C@@H](O)C[C@]2(C)[C@H]1C(=O)CO,inactive
3,CC(=O)OCC(=O)[C@@]1(OC(C)=O)[C@@H](C)C[C@H]2[C@@H]3C[C@H](F)C4=CC(=O)C=C[C@]4(C)[C@@]3(F)[C@@H](O)C[C@@]21C,inactive
4,CN(C(=O)CN(CCO)CC(=O)N(C)C(C)(C)Cc1ccccc1)C(C)(C)Cc1ccccc1,inactive
5,CCOc1ccc(Cc2nccc3cc(OCC)c(OCC)cc23)cc1OCC,inactive
6,CC(=O)N/N=C/c1ccc([N+](=O)[O-])o1,inactive
7,CCCCN1CCCC1C(=O)Nc1c(C)cc(C)cc1C (configuration not stated),inactive
8,O=C(N/N=C/c1ccccc1O)c1ccncc1,8.91 µM (active)
9,Cc1cccc(C)c1NC(=O)CN1CCN(CCCC(c2ccc(F)cc2)c2ccc(F)cc2)CC1,inactive
10,CCCCCCCCCCOCC(O)CN (configuration not stated),inactive
11,CN1CCN(C(c2ccccc2)c2ccccc2)CC1,inactive
12,CCN1CCC[C@H]1CNC(=O)c1c(OC)ccc(Br)c1OC,inactive
13,Oc1ccc(Cl)c2cccnc12,inactive
14,CCN1CCN(c2cc3c(cc2F)c(=O)c(C(=O)O)cn3C2CC2)CC1,inactive
15,CC(Cc1cccc(C(F)(F)F)c1)NCCOC(=O)c1ccccc1 (configuration not stated),inactive
16,CC(=O)c1ccc2c(c1)N(CCCN1CCC(CCO)CC1)c1ccccc1S2,inactive
17,CC(C)N=C(N)/N=C(\N)Nc1ccc(Cl)cc1,inactive
18,O=C(Nc1ccc(Oc2ccc(Cl)cc2)c(Cl)c1)c1cc(I)cc(I)c1O,inactive
19,CCN(CC)C(=O)/C(C#N)=C/c1cc(O)c(O)c([N+](=O)[O-])c1,inactive

# System: CP247
# Experiment: as above
# Settings: P. falciparum in erythrocytes, SYBR Green DNA, 72 h; series mostly up to 28.7 µM
# Summary of the method: as §1
row,Compound,Potency
1,O=C1[C@H]2CCCC[C@H]2C(=O)N1CCCCN1CCN(c2nsc3ccccc23)CC1,inactive
2,C[C@@H]1C[C@H]2[C@@H]3CCC4=CC(=O)C=C[C@]4(C)[C@@]3(F)[C@@H](O)C[C@]2(C)[C@H]1C(=O)CO,inactive
3,CC(=O)OCC(=O)[C@@]1(OC(C)=O)[C@@H](C)C[C@H]2[C@@H]3C[C@H](F)C4=CC(=O)C=C[C@]4(C)[C@@]3(F)[C@@H](O)C[C@@]21C,inactive
4,CN(C(=O)CN(CCO)CC(=O)N(C)C(C)(C)Cc1ccccc1)C(C)(C)Cc1ccccc1,inactive
5,CCN(CCCc1ccccc1)CCCc1ccccc1,inactive
6,C=C(CC)C(=O)c1ccc(OCC(=O)O)c(Cl)c1Cl,10 µM (active)
7,CCOc1ccc(Cc2nccc3cc(OCC)c(OCC)cc23)cc1OCC,inactive
8,Clc1ccc2c(c1)CCc1cccnc1C2=C1CCNCC1,inactive
9,CCCCN1CCCC1C(=O)Nc1c(C)cc(C)cc1C (configuration not stated),inactive
10,O=C(N/N=C/c1ccccc1O)c1ccncc1,8.91 µM (active)
11,Cc1cccc(C)c1NC(=O)CN1CCN(CCCC(c2ccc(F)cc2)c2ccc(F)cc2)CC1,inactive
12,CCCCCCCCCCOCC(O)CN (configuration not stated),inactive
13,CN1CCN(C(c2ccccc2)c2ccccc2)CC1,inactive
14,Oc1ccc(Cl)c2cccnc12,inactive
15,CCN1CCN(c2cc3c(cc2F)c(=O)c(C(=O)O)cn3C2CC2)CC1,inactive
16,CC(Cc1cccc(C(F)(F)F)c1)NCCOC(=O)c1ccccc1 (configuration not stated),inactive
17,CC(=O)c1ccc2c(c1)N(CCCN1CCC(CCO)CC1)c1ccccc1S2,inactive

# System: CP250
# Experiment: as above
# Settings: P. falciparum in erythrocytes, SYBR Green DNA, 72 h; series mostly up to 28.7 µM
# Summary of the method: as §1
row,Compound,Potency
1,O=C1[C@H]2CCCC[C@H]2C(=O)N1CCCCN1CCN(c2nsc3ccccc23)CC1,inactive
2,C[C@@H]1C[C@H]2[C@@H]3CCC4=CC(=O)C=C[C@]4(C)[C@@]3(F)[C@@H](O)C[C@]2(C)[C@H]1C(=O)CO,inactive
3,CC(=O)OCC(=O)[C@@]1(OC(C)=O)[C@@H](C)C[C@H]2[C@@H]3C[C@H](F)C4=CC(=O)C=C[C@]4(C)[C@@]3(F)[C@@H](O)C[C@@]21C,inactive
4,O=c1c(-c2ccccc2)c1-c1ccccc1,11.2 µM (active)
5,CN(C(=O)CN(CCO)CC(=O)N(C)C(C)(C)Cc1ccccc1)C(C)(C)Cc1ccccc1,inactive
6,CCN(CCCc1ccccc1)CCCc1ccccc1,inactive
7,C=C(CC)C(=O)c1ccc(OCC(=O)O)c(Cl)c1Cl,12.6 µM (active)
8,CCOc1ccc(Cc2nccc3cc(OCC)c(OCC)cc23)cc1OCC,inactive
9,Clc1ccc2c(c1)CCc1cccnc1C2=C1CCNCC1,inactive
10,CCCCN1CCCC1C(=O)Nc1c(C)cc(C)cc1C (configuration not stated),inactive
11,O=C(N/N=C/c1ccccc1O)c1ccncc1,10 µM (active)
12,Cc1cccc(C)c1NC(=O)CN1CCN(CCCC(c2ccc(F)cc2)c2ccc(F)cc2)CC1,inactive
13,CCCCCCCCCCOCC(O)CN (configuration not stated),inactive
14,CN1CCN(C(c2ccccc2)c2ccccc2)CC1,inactive
15,CCN1CCC[C@H]1CNC(=O)c1c(OC)ccc(Br)c1OC,inactive
16,Oc1ccc(Cl)c2cccnc12,inactive
17,CCN1CCN(c2cc3c(cc2F)c(=O)c(C(=O)O)cn3C2CC2)CC1,inactive
18,CC(Cc1cccc(C(F)(F)F)c1)NCCOC(=O)c1ccccc1 (configuration not stated),inactive
19,CN(C)CC/C=C1\c2ccccc2Sc2ccc(Cl)cc21,inactive
20,CC(=O)c1ccc2c(c1)N(CCCN1CCC(CCO)CC1)c1ccccc1S2,inactive
21,CCN(CC)C(=O)/C(C#N)=C/c1cc(O)c(O)c([N+](=O)[O-])c1,inactive

# From PubChem BioAssay (NCATS)
